Drawing on PubChem BioAssay (NCI), this text covers growth for 40 compounds.

Each structure is given as a SMILES string. About 83,000 compounds went through this panel and 20% of them were active in at least one assay; those are over-represented in the sample as a whole.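 Testing used 96-well plates and a 48-hour single-concentration exposure. Example: -40 means 40% of the starting cells died.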 A number with no mark means an inactive call. The source made the active and inactive calls.

The assay has as its system MDA-MB-435 melanoma. Kind of assay: NCI-60 one-dose screen, 48 h (100 = growth as untreated, 0 = no growth, -100 = all killed). The following applies: 10 µM unless noted. As for the experimental part: Growth inhibition of the MDA-MB-435 human Melanoma tumor cell line is measured as a screen for anti-cancer activity. Cells are grown in 96 well plates and exposed to the test compound for 48 hours. Compounds are tested at a single concentration, which is 10^-5 M for most compounds. The reported endpoint is percent growth (GI% or GIPRCNT), where numbers from 0 - 100% represent growth inhibition, and numbers from -100% - 0 represent cell death. For example, a value of 40 represents 60% growth inhibition. A value of 0 means no net growth occurred over the course of the experiment. A value of -40 indicates 40% of cells at the beginning of the experiment died by the end of the experiment. A value of -100 means all cells are dead at the end of the experiment.
NCI-60 Human Tumor Cell Lines Screen was performed using the standard one-dose NCI protocol, which is described in more detail at https://dtp.cancer.gov/discovery_development/nci-60/default.htm.
Compounds with GIPRCNT values below 10 were considered active. Activity score was based on GIPRCNT using the following formula: […]
Score is 0 for GIPRCNT values of 100 or above, 50 for GIPRCNT values of 0, and 100 for GIPRCNT values of -100.
In the case of `C=CCn1c(SCC(=O)Nc2ccc(C(=O)/C=C/c3ccccc3)cc2)nnc1-c1ccc(OC)c(OC)c1`, the growth was 69.3%.

For the compound `C/C(=C\C(=N\N=C(N)N)c1ccc(Cl)cc1)c1ccc(Cl)cc1`, the growth is -62.9% (active).

Consider `Nc1nc2ccc([C@@H]3Nc4ccc5[nH]ncc5c4[C@H]4[C@H]5CCC(C5)[C@H]43)cc2s1`, for which the growth was -62.4% (active).

Consider `Nc1c(C(=O)Nc2cccc(Cl)c2)sc2ncc(Br)cc12`, for which the growth was 71.9%.

As for `O=c1[nH]cnc2nc[nH]c12`, the growth is 93.5%.

In the case of `C[C@@H]1C[C@H](N)C[C@H](c2ccncc2NC(=O)c2ccc(F)c(-c3c(F)cccc3F)n2)C1`, the growth was 34.5%.

As to `O=C(CCc1nc2sc3c(c2c(=O)[nH]1)CCC3)NCc1cn(-c2ccccc2)nc1-c1ccccc1`, the growth is 76.1%.

With `COc1cc(C2CC(c3cccc(Nc4ccnc5cc(Cl)ccc45)c3)=NN2c2ccc(Cl)cc2)cc(OC)c1OC` (stereo not given), the growth is 8.15% (active).

For the compound `O=C(Nc1ccc(Br)cc1)Nc1ccccc1Cl`, the growth is 102%.

With `O=S(=O)(NCC[C@@H]1C[C@H]1c1ccc2ccccc2c1)c1ccc(C(F)(F)F)cc1`, the growth was 99.1%.

With `Cc1ccc(CSCc2ccc(C(=O)NC3CC3)o2)cc1`, the growth was 77.7%.

As to `Nc1ncnc2c1N=C(c1ccc(F)cc1)CC(c1sc(Cl)nc1Cl)N2` (stereo not given), the growth was 102%.

Take `C/C(=N\NC(=S)N1CCCCC1)c1ccccn1`: the growth is 14.6%.

With `CCCc1n(Cc2ccc3ccccc3c2)c2ccccc2[n+]1Cc1ccc2ccccc2c1`, the growth is -82.8% (active).

As to `CCCCn1c(C)nc2cc(Nc3nc(Cl)nc4nc[nH]c34)ccc21`, the growth was 90.1%.

On to `O=C(C(Br)C(Br)c1ccccc1)C(Br)C(Br)c1ccccc1` (stereo not given), for which the growth is -37.5% (active).

`O=C1C=CC(=O)N1CO`: the growth was 127%.

As to `Nc1nc2c(c3ncccc13)C(c1ccccc1)Cc1ncccc1-2` (stereo not given), the growth was -0.757% (active).

Turning to `COc1ccc(/C(=C\c2cc(OC)c(OC)c(OC)c2)C(=O)Nc2nc3ccc(Cl)cc3s2)cc1`, the growth is 100%.

For `CC(=O)c1cc(C(=O)c2ccc3c(c2)Sc2ccccc2N3)c2c(C)cccn12`, the growth is -26.9% (active).

`COc1cc(/C=C/C(=O)c2ccc(NC(=O)CSc3nnc(-c4ccc(Cl)cc4)n3-c3ccccc3)cc2)cc(OC)c1OC`: the growth is 64.4%.

Turning to `COc1ccc(C(=O)c2cc(C)c(OC)c(C)c2)cc1OC(=O)CCl`, the growth was -23.5% (active).

As for `O=C1c2ccccc2C2N1CCC1CCc3ccccc3N12` (stereo not given), the growth was 110%.

Take `CCN(CC)CCCC(C)Nc1cnc(C(=O)Nc2cccc3ccc(OC)nc23)cn1` (stereo not given): the growth was -58.2% (active).

As for `Cc1ccc2oc(=O)cc(-c3nc4ccc([N+](=O)[O-])cc4[nH]3)c2c1`, the growth is 64.6%.

As to `CCc1ccc2c(c1)N(CCO)C1=C(C(=O)OC1)C2c1cccc(Br)c1` (stereo not given), the growth was -62.5% (active).

Turning to `CC1=NC(c2ccc(Cl)cc2)C2=C(N1)/C(=C/c1ccc(Cl)cc1)CCC2` (stereo not given), the growth was 22.4%.

Take `Cc1nc2c(-c3cnc(N)nc3)nc(N3CCOCC3)nc2n1C(C)C`: the growth is 4.17% (active).

For the compound `O=C(Nc1ccc2[nH]c3ccccc3c2c1)c1ccccc1Cl`, the growth is -53.1% (active).

Consider `N=C(N)c1ccc(-c2ccc(-c3cc(Cl)cc(Cl)c3)o2)nc1`, for which the growth is -78.1% (active).

As to `Fc1[nH]nc2ccc([C@@H]3Nc4ccc5[nH]ncc5c4[C@H]4C5CCC(C5)[C@@H]34)cc12` (stereo not given in full), the growth is -42.5% (active).

As to `CN=C1C=C/C(=N/N=c2/ccn(O)cc2C)C=C1C`, the growth was 102%.

For `C#CC[C@@H]1C[C@]2(C)[C@H]3CC=C4[C@H]5[C@@H](C)[C@H](C)CC[C@]5(C(=O)NCCCCN)CC[C@@]4(C)[C@]3(C)CC[C@H]2C(C)(C)[C@H]1OC(C)=O`, the growth was 40%.

Take `CN1CCN(Cc2ccc(NC(=O)c3cccc(C#Cc4cnc(N)c5ncccc45)c3F)cc2C(F)(F)F)CC1`: the growth was -82.7% (active).

Regarding `O=C(CS)OCC(COC(=O)CS)(COC(=O)CS)COC(=O)CS`, the growth is 78.8%.

In the case of `CCN(CC)CCCC(C)Nc1cnc(C(=O)Nc2cc(C)cc3cccnc23)cn1` (stereo not given), the growth is 83.7%.

Regarding `CCCCNCC(O)c1cc(-c2ccc(C(F)(F)F)cc2)nc(-c2ccc(C(F)(F)F)cc2)c1` (stereo not given), the growth is -68.6% (active).

Consider `Nc1nc(N)c2cc(CNc3ccc(Cl)c(Cl)c3)ccc2n1`, for which the growth is -1.48% (active).

In the case of `Clc1ccc(Nc2ncnc3c2sc2ncccc23)c(Cl)c1`, the growth was 36.3%.

For `COc1ccc(/C(=C\c2cc(OC)c(OC)c(OC)c2)C(=O)N2CCCNCC2)cc1`, the growth was 111%.
